A selection follows.
aSyn 5UTR act: Activators working through SNCA 5'UTR binding (MLPCN) | alpha-synuclein 5'UTR reporter, activators screen | activity score, % (tested at 7.5 µM), hits read low | 7.1% of 300,000 active | AID 1814; in the data active = activity score below about -60%
A number is an active result; - = inactive.

SMILES | aSyn 5UTR act
CCN(CC)c1ccc(NC(=O)c2cc(Cl)ccc2OC)cc1 | -63
CS(=O)(=O)N1CCN(c2ccccc2NC(=O)c2ccc([N+](=O)[O-])o2)CC1 | -123
O=C(NC1CCCCC1)c1ccc(S(=O)(=O)c2ccccc2Cl)c([N+](=O)[O-])c1 | -95
Cc1ccc(C(=O)OCC(=O)c2c[nH]c3ccccc23)cc1 | -147
c1ccc2oc(NC3=NCN(CC4CCCO4)CN3)nc2c1 (stereo not drawn) | -94
O=C(/C=C/c1cccc([N+](=O)[O-])c1)Nc1ccc(Cl)cn1 | -92
CCc1ccc(NC(=O)C2C3/C=C\CCCCC32)cc1 (stereo not drawn) | -165
O=C(Cc1noc2ccccc12)Nc1ccccn1 | -89
O=C(NCC1CCCO1)c1ccc2c3n(nc2c1)-c1ccccc1CO3 (stereo not drawn) | -103
COc1ccc(-n2c(C)cc(/C=C3\C(=O)NN(c4ccccc4)C3=O)c2C)cc1 | -113
O=C(/C=C/c1ccc(F)cc1)NCc1cccs1 | -112
COc1cccc(NS(=O)(=O)NC(=O)c2c[nH]c3ccccc23)c1 | -63.2
Cc1ccc(C(=O)NC(=S)NCC2CCCO2)cc1 (stereo not drawn) | -147
O=c1oc2ccccc2cc1NCc1ccccc1O | -176
Cc1ccc(CNC(=O)c2ccc(Cn3cc(-c4ccc(C)cc4)nc3-c3ccncc3)cc2)cc1 | -177
O=C(N/N=C/c1cccs1)c1[nH]ncc1Br | -95
CCN(CC)c1ccc(/C=C2\SC(N)=NC2=O)cc1 | -113.8
CCn1c(C(=O)OC)cc2c1ccn2-c1ccc(F)cc1 | -157.1
CC(=O)c1cccc(NC(=O)C(=O)Nc2cccc3ccccc23)c1 | -195
CCC1CCc2c(sc(NC(=O)c3cnccn3)c2C(N)=O)C1 (stereo not drawn) | -86
CC(=O)Nc1cccc(Oc2nc(-c3ccccn3)nc3ccccc23)c1 | -129
Cc1ccc(CSc2ccc(-c3cccs3)nn2)cc1 | -98.8
CC/C(C)=N\Nc1nc(-c2cc3cc(OC)ccc3oc2=O)cs1 | -119
COc1cc(C=C(c2nc3ccccc3s2)c2nc3ccccc3s2)cc(OC)c1O | -98.0
Cn1c(CCNC(=O)c2ccccc2)nc2cc(NC(=O)c3ccco3)ccc21 | -81
SMILES | aSyn 5UTR act
O=C(NCC1CCCO1)c1ccc2nc(N3CCCCC3)sc2c1 (stereo not drawn) | -194
CCN(CC)S(=O)(=O)c1cc(C(=O)NC2CCCCC2)ccc1C | -111
COCCCNC(=O)c1ccc(N2CCCC2)c(NS(=O)(=O)c2ccc(C)cc2)c1 | -73
O=C(Cc1ccccc1)N/N=C/C=C/c1ccccc1[N+](=O)[O-] | -83
COc1cccc(NC(=O)C2Cc3ccccc3CN2C(=O)c2ccco2)c1 (stereo not drawn) | -94.1
O=C(Nc1cc(Br)ccc1O)c1cc(-c2ccc3c(c2)OCO3)on1 | -108
CCOc1ccc(NC(=O)c2cccc3c2C(=O)N(Cc2cccnc2)C3)cc1 | -111
N/C(=N\OC(=O)N1CCOCC1)c1ccccc1 | -64
c1ccc2c(c1)oc1c(Nc3ccc4c(c3)OCCO4)ncnc12 | -142
Cc1cc(C(=O)Nc2ccccc2)oc1C | -112
Cc1nc2ccc(-c3nc4ccccc4[nH]3)cc2[nH]1 | -120
O=C(CCS(=O)(=O)c1ccccc1)N1CCN(c2ccc(F)cc2)CC1 | -79
CN1CCc2nc(NC(=O)c3cccc(OC(F)F)c3)sc2C1 | -66.7
O=C(Cc1ccc(Cl)cc1)Nc1ccc(-c2cc3ccccc3oc2=O)c(Cl)c1 | -
COc1cc(OC)cc(C(=O)O/N=C(\N)c2cccc(C)c2)c1 | -81
Cc1cccc(NC(=O)C2COc3ccccc3O2)n1 (stereo not drawn) | -71.0
COc1ccc(/C=C2\SC(=S)N(CCC(=O)NC3C=CS(=O)(=O)C3)C2=O)cc1 (stereo not drawn) | -
O=C1CCN(CCc2ccccc2)CCN1CCSc1ccccc1 | -69
CCNC(=O)NC(=O)COC(=O)c1ccccc1SCC(=O)NC(=O)NCC | -122
CCn1nc(C)c(/C=N/NC(=O)c2c[nH]c3ccccc23)c1C | -175
Cc1ccc(O)c(-c2cc(-c3cccc(Br)c3)n[nH]2)c1 | -97
COc1cccc(NC(=O)CC(=O)c2ccccc2)c1 | -111
CCCC(=O)N1CCCC(c2nc(-c3cccc(OC)c3)no2)C1 (stereo not drawn) | -84
COc1ccc(/C=C/C(=O)c2ccc(OC)cc2OC)cc1 | -114
CC(C)NC(=O)CCCOc1ccc(Cl)cc1Cl | -68
SMILES | aSyn 5UTR act
O=C(/C=C/c1ccccc1Cl)NCc1cccs1 | -101
CCOC(=O)c1c(C)[nH]c(C(=O)C(C)Sc2ccc(Cl)cc2)c1C (stereo not drawn) | -97
O=[N+]([O-])c1ccccc1/C=N/NC1=NCCCCC1 | -173
CCOC(=O)NC1(Nc2ccc(C)cc2)Oc2ccccc2O1 | -100.0
Cc1cc(CN(C)C(=O)CCc2nnc(Cc3cccc(C(F)(F)F)c3)o2)on1 | -79
Cc1cccc(NC(=S)NNC(=O)c2ccccc2Br)c1 | -128.7
O=C(Nc1ccc2c(c1)OCCO2)NC12CC3CC(CC(C3)C1)C2 | -195
CC(=O)Nc1ccc2nc(C)n(Cc3ccc(Cl)cc3)c(=O)c2c1 | -77.8
COc1ccc(NC(=O)Nc2ccccc2F)cc1 | -134.0
CSC1=NC(C(Cl)(Cl)Cl)N=C(c2ccc(C)cc2)N1 (stereo not drawn) | -
CC(C)NC(=S)N/N=C/c1c[nH]c2ccccc12 | -124
